# Test results from PubChem BioAssay (NCATS).
# Results filed as inconclusive are left out. A number with no mark means an inactive call. Activity calls are given as the source filed them. Calls come from the whole dose curve; as a rule, active = well fitted activation curve with a large enough effect; inconclusive = small, poorly fitted or top-dose-only effect; inactive = no such curve, though single readings can be large or run the other way.
# Target: Cellular tumor antigen p53 (Homo sapiens) (UniProt P04637)
# Sequence (P04637 whole entry, looked up): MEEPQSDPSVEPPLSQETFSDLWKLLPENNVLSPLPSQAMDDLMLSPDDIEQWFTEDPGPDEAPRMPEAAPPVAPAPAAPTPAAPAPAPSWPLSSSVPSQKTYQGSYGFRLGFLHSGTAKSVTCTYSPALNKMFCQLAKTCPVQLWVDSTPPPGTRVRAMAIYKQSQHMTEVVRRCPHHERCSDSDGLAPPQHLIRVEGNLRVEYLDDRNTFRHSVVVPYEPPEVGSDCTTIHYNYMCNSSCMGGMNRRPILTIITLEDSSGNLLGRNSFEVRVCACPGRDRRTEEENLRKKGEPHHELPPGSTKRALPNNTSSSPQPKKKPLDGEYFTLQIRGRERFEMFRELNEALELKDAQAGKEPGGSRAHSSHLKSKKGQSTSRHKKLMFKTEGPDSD
# Assay: Primary qHTS for small molecule compounds that upregulate eGFP-tagged delta133p53alpha (in N-terminal) cells. (AID 2060322); note: nearly all actives have a fitted effect of over 75% in size;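 for activation: cells pre-induced with doxycycline then dosed without doxycycline; series mostly up to about 56 µM; 0% = DMSO vehicle and 100% = reference activator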
# Details: NCI-H358 eGFP-delta133p53alpha fluorescence, 24 h; activation: stronger effect = higher value
# Method in brief: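 NCI-H358 cells pre-induced 24 h with 10 ng/ml doxycycline for eGFP-delta133p53alpha, plated dox-free and exposed 24 h at 37C to titrated compounds. Fixed, Hoechst-stained; gated GFP peak intensity by laser scanning cytometry, normalized to DMSO (0%) and 57.5 uM 5-azacytidine (100%).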
# Potency is the fitted concentration of half-maximal effect.
Compound,activation,Potency
CO/N=C(/C(=O)N[C@@H]1C(=O)N2C(C(=O)OCOC(=O)C(C)(C)C)=C(C)CS[C@H]12)c1csc(N)n1,-20.9%,
CCN(CC)CCc1nc(-c2ccccc2)no1,-25.1%,
C[N+](C)(C)CC(O)CC(=O)[O-] (stereo not given),7.53%,
CC(C)C(=O)OCc1cccc(OC(=O)[C@@H]2N3C(=O)[C@@H](NC(=O)Cc4ccccc4)[C@H]3SC2(C)C)c1,-5.86%,
CCC[C@@H]1C[C@@H](C(=O)N[C@@H]([C@H]2O[C@H](SC)[C@H](O)[C@@H](O)[C@H]2O)[C@@H](C)O)N(C)C1,-5.08%,
COc1c(C)c2c(c(O)c1CC=C(C)CCC(=O)O)C(=O)OC2,-14.1%,
O=C(O)c1cn(C2CC2)c2cc(Cl)c(F)cc2c1=O,11.9%,
CCN(CC)CC(=O)Oc1ccc(NC(C)=O)cc1,-5.08%,
NC(=O)C(c1ccccc1)(c1ccccc1)[C@@H]1CCN(CCc2ccc3c(c2)CCO3)C1,,19.5 µM (active)
C[N+]12CCC(CC1)C(OC(=O)C(O)(c1ccccc1)c1ccccc1)C2 (stereo not given),-8.47%,
Cc1cc(NC(=O)C2=C(O)c3ccccc3S(=O)(=O)N2C)no1,-0.837%,
COCc1c(C(C)C)nc(C(C)C)c(/C=C/[C@@H](O)C[C@@H](O)CC(=O)O)c1-c1ccc(F)cc1,27.7%,
CC(=O)OC(C)OC(=O)C(C)c1ccc(-c2ccccc2)c(F)c1 (stereo not given),-24.3%,
Cc1ccccc1C(C(=O)NC1CCCC1)N(C(=O)Cn1cnc2ccccc21)c1cccc(F)c1 (stereo not given),-4.95%,
Nc1ccc(S(=O)(=O)c2ccc(N)cc2)cc1,7.53%,
Cc1c(F)cc2c(=O)c(C(=O)O)cn3c2c1CCC3C (stereo not given),16.7%,
CON=C(C(=O)N[C@@H]1C(=O)N2C(C(=O)OCOC(=O)C(C)(C)C)=C(C=Cc3scnc3C)CS[C@H]12)c1csc(N)n1,-6.48%,
COc1cc2c(cc1OC)CN(C(=O)[C@H](C)N[C@@H](CCc1ccccc1)C(=O)O)[C@H](C(=O)O)C2,-10.7%,
CC(=O)NS(=O)(=O)c1ccc(N)cc1,-1.67%,
CN1CCN(CCCN2c3ccccc3Sc3ccc(S(=O)(=O)N(C)C)cc32)CC1,6.69%,

Compound,activation,Potency
O=C(O)c1ccccc1OP(=O)(O)O,-6.21%,
Nc1ccc(S(=O)(=O)Nc2ncccn2)cc1,-6.74%,
CCOc1ccccc1C(N)=O,-11.9%,
C[C@@H]1CCN(C(=O)CC#N)C[C@H]1N(C)c1ncnc2[nH]ccc12,-11.8%,
O=C(OCc1ccccc1)c1ccc(O)cc1,-15.3%,
Oc1cccc(-c2c3nc(c(-c4cccc(O)c4)c4ccc([nH]4)c(-c4cccc(O)c4)c4nc(c(-c5cccc(O)c5)c5ccc2[nH]5)CC4)C=C3)c1,25.9%,
COc1cc(Cl)cn2c(-c3cccc(NC4CNC4)n3)cnc12,-0.246%,
COc1ccc(C(C)=O)c(O)c1,14.5%,
NC(N)=Nc1nc(CSCCC(N)=NS(N)(=O)=O)cs1,11%,
CO[C@@]1(NC(=O)CSC[C@@H](N)C(=O)O)C(=O)N2C(C(=O)O)=C(CSc3nnnn3C)CS[C@@H]21,13.4%,
O=c1[nH]c(=O)c2ccccc2o1,-12.6%,
OCc1c[nH]c2ccccc12,,31.7 µM (active)
CCCCC(O)/C=C(C)/C=C/C=C/C(=O)N1CCCC1=O (stereo not given),13.4%,
CC1(C)[C@H]2CC[C@]3(C)[C@@H](C(=O)C=C4[C@@H]5C[C@@](C)(C(=O)O)CC[C@]5(C)CC[C@]43C)[C@@]2(C)CC[C@@H]1O,3.97%,
Cc1c(NC(C)C)c(=O)n(-c2ccccc2)n1C,11.7%,
Cc1cc(CCCOc2c(C)cc(-c3noc(C(F)(F)F)n3)cc2C)on1,19.8%,
Cc1onc(-c2c(Cl)cccc2Cl)c1C(=O)Cl,-15.3%,
CCS(=O)(=O)c1ccc(OC)c(C(=O)OC)c1,19.8%,
COc1cccc2c1C(=O)c1c(O)c3c(c(O)c1C2=O)C[C@@](O)(C(=O)CO)C[C@@H]3O[C@H]1C[C@H](N)[C@H](O[C@@H]2CCCCO2)[C@H](C)O1,,15.5 µM (active)
NC[C@H]1O[C@H](O[C@H]2[C@H](O)[C@@H](O[C@H]3O[C@H](CO)[C@@H](O)[C@H](N)[C@H]3O)[C@H](N)C[C@@H]2N)[C@H](N)[C@@H](O)[C@@H]1O,-10.7%,
